Structures are written as SMILES. Unmarked numbers belong to inactive results.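 The calls were made as follows: active = valid curve fit with half-effect dose at most 10 µM and total binding change across doses of 30 points or more; inactive = the rest.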

This test can be described thus: small GTPase nucleotide-binding inhibition, multiplex panel – biochemical, round 1 SAR, Mg buffer, multiplex flow cytometry, selectivity assay for Cdc42 probe extension project, SAR follow-up (AID 588477). The conditions noted are these: GST-GTPase beads, Bodipy-GTP binding, Ras constitutively active; series mostly up to 100 µM; percent response (remaining binding): at the top concentration.
With `NS(=O)(=O)c1ccc(N2N=C(c3ccccc3)CC2c2ccccc2)cc1` (stereo not drawn), the “percent response (remaining binding)” value was 29.9%. `O=C(C#Cc1ccccc1)c1cccc([N+](=O)[O-])c1`: the “percent response (remaining binding)” value is 28.2%. For the compound `COc1ccc(C2CC(c3ccccc3)=NN2c2ccc(S(N)(=O)=O)cc2)cc1` (stereo not drawn), the “percent response (remaining binding)” value was -36.9%.

(Values after PubChem BioAssay AID588477 (NMMLSC, 2011).)
